In PubChem BioAssay:
Active and inactive are the calls of the source.

How the values were obtained:
[1] = system: Human papillomavirus type 1a protein E7 (residues 44-93); assay: HPV1a E7 fragment binders on microarrays, primary screen, biochemical, small-molecule microarray, residues 44-93, 635 nm fluorescence (AID 1108); conditions: small-molecule microarray binding, fluorescence 635 nm; higher = more signal;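 further: E7 fragment applied at 1 µg/mL in TBST for 1 h at 4 C; score combines spot fluorescence with its signal to noise ratio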
[2] = modulators of HCV replicon luciferase signal, primary screen, HCV replication inhibitor project, Huh7 cells, luciferase reporter (AID 1109); conditions: 48 h, higher = more signal;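 further: huh7 hepatoma cells harbouring a luciferase neomycin HCV replicon reporter; luciferase luminescence as measure of HCV replicon replication; test concentration not given here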
[3] = biological target: Left-right determination factor 2 (Homo sapiens) (UniProt O00292); assay: LEFTY2 binders on small-molecule microarrays, primary screen, biochemical, small-molecule microarray, 635 nm fluorescence scan (AID 1110); conditions: LEFTY2 binding, higher = more signal
[4] = biological target: Calmodulin-1 (Homo sapiens) (UniProt P0DP23); assay: CALM1 binders on microarrays, EGTA buffer, profiling panel, biochemical, small-molecule microarray, Cy5-labelled CALM1 (AID 1111); conditions: Cy5-CALM1 binding fluorescence, higher = more signal;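 further: labelled calmodulin applied in Tris saline Tween buffer holding calcium plus EGTA and DTT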
[5] = biological target: Calmodulin-1 (Homo sapiens) (UniProt P0DP23); assay: calcium-bound CALM1 binders on microarrays, profiling panel, artefact control for SMM control-protein annotation, biochemical, small-molecule microarray, Cy5-labelled CALM1, plus calcium (AID 1112); conditions: Cy5-CALM1 binding fluorescence, higher = more signal;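 further: score merges spot fluorescence with signal to noise from triplicate slides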
[6] = small-molecule microarray binders of probe aWnt5a, primary screen, biochemical, biotinylated probe, 635/667 nm fluorescence (AID 1113); conditions: higher = more signal;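 further: score merges 667 nm fluorescence intensity with signal-to-noise per printed feature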
[7] = small-molecule microarray binders of probe aShh, primary screen, biochemical, biotinylated probe, 635/667 nm fluorescence (AID 1114); conditions: higher = more signal;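 further: probe is biotin-labelled aShh protein from a stem cell growth factor screen; measures binding of labelled protein to compounds printed on the slide; score merges feature fluorescence at 667 nm with signal-to-noise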
[8] = small-molecule microarray binders of probe aNog, primary screen, biochemical, biotinylated probe, 635/667 nm fluorescence (AID 1115); conditions: higher = more signal;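 further: probe is biotinylated aNog protein used at 0.15 µg/mL for 1 h at 4 C; z-score combines 667 nm fluorescence of each spot with its signal to noise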
[9] = biological target: Torsin-1A-interacting protein 1 (Homo sapiens) (UniProt Q5JTV8); assay: LAP1 binders from COS7 cell lysate, primary screen, small-molecule microarray, 635/667 nm fluorescence (AID 1116); conditions: COS7-hLAP1 lysate binding, 635 nm fluorescence, higher = more signal
[10] = biological target: Alpha-bungarotoxin (Bungarus multicinctus) (UniProt P60615); assay: alpha-bungarotoxin binders on microarray, profiling panel, artefact control for SMM control protein annotation, biochemical, small-molecule microarray, Alexa647 label, 635/667 nm fluorescence (AID 1117); conditions: alpha-BTX-A647 binding fluorescence, higher = more signal
Albumin (Bos taurus) = Albumin (Bos taurus) (UniProt P02769); assay: bovine serum albumin binders on microarray, profiling panel, artefact control for SMM control protein annotation, biochemical, small-molecule microarray, Alexa647 label, 635/667 nm fluorescence (AID 1118); conditions: BSA-A647 binding, fluorescence 635 nm, higher = more signal;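 further: score merges 667 nm emission intensity and signal-to-noise per printed compound spot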
[11] = small-molecule microarray binders of probe aXIP, primary screen, biochemical, NeuroSMM set, 635/667 nm fluorescence (AID 1119); conditions: higher = more signal, called active from +8 up or from −8 down;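 further: probe is the protein aXip251-270 applied at 1 µg/mL to compound-printed slides; binding of probe to printed compounds measured as 667 nm fluorescence plus signal to noise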
[12] = small-molecule binders of probe aNOTCH3, primary screen, biochemical, small-molecule microarray, 635/667 nm fluorescence (AID 1120); conditions: higher = more signal;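 further: probe is a biotin-tagged antibody raised against NOTCH3 rather than NOTCH3 protein; score merges spot fluorescence near 667 nm with spot signal to noise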
[13] = small-molecule binders of probe aNOTCH2, primary screen, biochemical, small-molecule microarray, 635/667 nm fluorescence (AID 1121); conditions: higher = more signal;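 further: score merges feature fluorescence read at 667 nm with its signal to noise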
[14] = biological target: Carbonic anhydrase 2 (Homo sapiens) (UniProt P00918); assay: CAII small-molecule binders, profiling panel, biochemical, small-molecule microarray, Alexa647-labelled CAII (AID 1122); conditions: CAII-A647 binding fluorescence, higher = more signal
[15] = COS7 lysate on small-molecule microarray, probe aHis, 635 nm (AID 1123); conditions: COS7 cell lysate, fluorescence, higher = more signal;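 further: z-score combines 667nm fluorescence intensity with signal-to-noise per printed compound spot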
[16] = compound binding in COS7 lysate, probe aLAP1, primary screen, cell lysate, small-molecule microarray (AID 1124); conditions: probe aLAP1, fluorescence, higher = more signal;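 further: lysate comes from COS7 cells expressing LAP1 and is applied at 0.3 µg/mL; score merges spot fluorescence near 667 nm with signal-to-noise over triplicate slides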
Sam68 (KHDRBS1) = assay: Sam68 small-molecule binders, primary screen, biochemical, small-molecule microarray, 635 nm fluorescence (AID 1125); conditions: small-molecule microarray binding, higher = more signal;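 further: score merges 667 nm channel intensity with signal to noise over triplicate slides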
[17] = system: Chordin-like protein 2 (CHRDL2); assay: CHRDL2 small-molecule binders, primary screen, biochemical, small-molecule microarray, 635 nm fluorescence (AID 1126); conditions: small-molecule microarray binding, fluorescence 635 nm; higher = more signal;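 further: printed compound slides probed with Chrdl2 protein at 4 µg/mL for 1 h at 4 C; score merges 667 nm emission intensity with signal to noise over three replicate slides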
[18] = biological target: Concanavalin-A (Canavalia ensiformis) (UniProt P02866); assay: ConA small-molecule binders, primary screen, artefact control for SMM control protein annotation, biochemical, small-molecule microarray, Alexa647 label, 635 nm (AID 1127); conditions: ConA-A647 binding fluorescence, higher = more signal;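 further: z combines 667 nm emission intensity with signal-to-noise across three replicate slides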
Concanavalin-A (Canavalia ensiformis), sequence (P02866 whole entry, looked up): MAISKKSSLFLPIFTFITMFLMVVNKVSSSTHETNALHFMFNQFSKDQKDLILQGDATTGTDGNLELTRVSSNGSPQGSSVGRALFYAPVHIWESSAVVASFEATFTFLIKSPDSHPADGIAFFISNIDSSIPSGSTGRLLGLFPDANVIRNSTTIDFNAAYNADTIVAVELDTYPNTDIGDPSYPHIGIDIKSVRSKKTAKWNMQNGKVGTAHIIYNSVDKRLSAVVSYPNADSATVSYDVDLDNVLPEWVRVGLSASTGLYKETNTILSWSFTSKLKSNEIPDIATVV

Left-right determination factor 2 (Homo sapiens), sequence (O00292 whole entry, looked up): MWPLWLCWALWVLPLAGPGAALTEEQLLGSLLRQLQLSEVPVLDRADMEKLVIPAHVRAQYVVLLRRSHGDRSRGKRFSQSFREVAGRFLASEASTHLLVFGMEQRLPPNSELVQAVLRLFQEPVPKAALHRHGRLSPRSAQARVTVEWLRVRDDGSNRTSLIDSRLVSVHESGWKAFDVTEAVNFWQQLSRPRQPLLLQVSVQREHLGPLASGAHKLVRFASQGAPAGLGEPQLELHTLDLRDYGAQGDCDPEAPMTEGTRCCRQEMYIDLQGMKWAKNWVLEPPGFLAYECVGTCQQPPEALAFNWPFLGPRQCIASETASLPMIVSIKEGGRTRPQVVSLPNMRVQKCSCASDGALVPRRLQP
Torsin-1A-interacting protein 1 (Homo sapiens), sequence (Q5JTV8 whole entry, looked up): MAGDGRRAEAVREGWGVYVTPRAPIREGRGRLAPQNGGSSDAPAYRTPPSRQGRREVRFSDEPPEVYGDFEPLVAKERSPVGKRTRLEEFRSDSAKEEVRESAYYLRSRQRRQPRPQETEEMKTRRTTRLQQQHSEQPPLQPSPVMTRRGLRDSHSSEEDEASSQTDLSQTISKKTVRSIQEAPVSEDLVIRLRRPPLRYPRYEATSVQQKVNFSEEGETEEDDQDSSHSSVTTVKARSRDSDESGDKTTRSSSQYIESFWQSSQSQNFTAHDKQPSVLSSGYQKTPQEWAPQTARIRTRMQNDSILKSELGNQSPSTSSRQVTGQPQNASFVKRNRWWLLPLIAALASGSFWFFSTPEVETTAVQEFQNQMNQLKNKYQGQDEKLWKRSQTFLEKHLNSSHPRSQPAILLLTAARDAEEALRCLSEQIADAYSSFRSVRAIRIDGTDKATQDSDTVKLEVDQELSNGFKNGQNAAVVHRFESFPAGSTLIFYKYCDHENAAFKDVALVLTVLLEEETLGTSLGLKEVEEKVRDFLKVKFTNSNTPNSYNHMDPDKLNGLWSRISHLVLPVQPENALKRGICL
Alpha-bungarotoxin (Bungarus multicinctus), sequence (P60615 whole entry, looked up): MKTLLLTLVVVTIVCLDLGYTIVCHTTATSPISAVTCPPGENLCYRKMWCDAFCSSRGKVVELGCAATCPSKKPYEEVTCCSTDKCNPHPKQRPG
Albumin (Bos taurus), sequence (P02769 whole entry, looked up): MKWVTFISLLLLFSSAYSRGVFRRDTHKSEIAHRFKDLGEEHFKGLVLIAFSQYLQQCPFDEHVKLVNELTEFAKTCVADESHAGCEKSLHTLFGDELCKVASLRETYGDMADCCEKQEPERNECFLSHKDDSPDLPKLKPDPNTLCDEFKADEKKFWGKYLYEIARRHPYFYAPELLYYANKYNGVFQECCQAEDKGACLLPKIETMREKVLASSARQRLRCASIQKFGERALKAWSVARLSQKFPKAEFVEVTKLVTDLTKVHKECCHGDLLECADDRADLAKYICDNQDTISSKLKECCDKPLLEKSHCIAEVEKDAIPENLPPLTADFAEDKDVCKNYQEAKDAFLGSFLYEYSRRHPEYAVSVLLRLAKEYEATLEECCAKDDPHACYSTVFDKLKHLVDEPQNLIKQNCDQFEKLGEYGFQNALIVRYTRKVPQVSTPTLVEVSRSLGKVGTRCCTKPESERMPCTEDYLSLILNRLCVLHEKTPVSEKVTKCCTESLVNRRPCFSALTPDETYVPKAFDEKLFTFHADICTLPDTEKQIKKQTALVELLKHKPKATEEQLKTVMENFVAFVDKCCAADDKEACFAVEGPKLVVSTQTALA

Structure (SMILES) | composite z-score [1] | z-score [2] | composite z-score [3] | composite z-score [4] | composite z-score [5] | composite z-score [6] | composite z-score [7] | composite z-score [8] | composite z-score [9] | composite z-score [10] | composite z-score (Albumin (Bos taurus)) | composite Z-score [11] | composite z-score [12] | composite z-score [13] | composite z-score [14] | composite z-score [15] | composite z-score [16] | composite z-score (Sam68 (KHDRBS1)) | composite z-score [17] | composite z-score [18]
COc1ccc(NN2C(C(O)c3ccc(I)cc3)C=CC3C(=O)N(C4CCCCC4)C(=O)C32)cc1 (stereo not given) | 1.43 | -2.6 | 0.349 | 1.21 | 0.679 | 0.18 | -0.147 | 0.261 | 0.811 | 1.45 | 0.843 | 0.84 (inactive) | 0.394 | -0.075 | 0.444 | 1.53 | 0.444 | 1.32 | -0.195 | 1.1
O=C(NCCN1CCOCC1)[C@@H]1c2ccccc2C(=O)N(Cc2ccccc2C(F)(F)F)[C@H]1c1ccc(CO)cc1 | 1.01 | -0.513 | -1.45 | -0.804 | -0.56 | -0.145 | -0.73 | 0.0703 | -0.851 | -0.755 | 0.0089 | -0.141 (inactive) | -0.425 | -0.108 | 0.341 | -0.0272 | 2.49 | 1.29 | -0.93 | 0.0882
C=C(C)[C@@H]1CC=C(C(O)C2C=CC3C(=O)N(c4ccccc4)C(=O)C3N2Nc2ccc([N+](=O)[O-])cc2)CC1 (stereo not given in full) | 1.46 | -0.315 | 1.26 | -0.0515 | 0.261 | -0.0222 | -0.0119 | 1.24 | -0.151 | 0.839 | 0.83 | 0.115 (inactive) | 0.0254 | 0.09 | 0.558 | 2.92 | 0.22 | 1.32 | 0.077 | 0.246
Cc1ccc(S[C@]2(C(=O)NC(C)C)CC(=O)N(C3CCCCC3)[C@@H]2c2ccc(CO)cc2I)cc1 | 1.44 | -2.93 | -0.0068 | 0.679 | -0.558 | -0.0721 | -0.0035 | 0.313 | 0.208 | 1.52 | 0.529 | 0.339 (inactive) | 0.0488 | -0.0727 | 0.645 | 2.6 | 0.487 | 1.28 | -0.325 | 1.11
CC1CC/C=C\[C@H]2OC34C=CCN(Cn5nnc6ccccc65)C(=O)[C@H]3N(CCCCCCO)C(=O)[C@@H]4C2C(=O)O1 (stereo not given in full) | -0.0257 | 0.0151 | -1.7 | 0.259 | 0.659 | -0.232 | -0.0709 | 0.0021 | 0.145 | -0.551 | -0.252 | 0.347 (inactive) | -0.427 | -0.214 | 0.398 | -0.0339 | 0.523 | -0.682 | -1.25 | 0.257
